Screens: PubChem, The Scripps Research Institute Molecular Screening Center
Sampled rows, rich in hits. Any-hit rate of the full collection: about 0.86%.
TLR9-MyD88 inh: TLR9-MyD88 interaction inhibition; Q9NR96+Q99836; CHO BLA complementation TLR9-MyD88, CCF4 FRET ratio; inhibition, % at 4.98 µM; hit rate 0.21% among 340,000;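 active means inhibition above the mean over all tested compounds plus 3 SD, cut at about 21% in these data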;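 further: 0% = DMSO only wells and 100% = clavulanate BLA inhibitor control wells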
Target sequence (Q99836 whole entry, looked up): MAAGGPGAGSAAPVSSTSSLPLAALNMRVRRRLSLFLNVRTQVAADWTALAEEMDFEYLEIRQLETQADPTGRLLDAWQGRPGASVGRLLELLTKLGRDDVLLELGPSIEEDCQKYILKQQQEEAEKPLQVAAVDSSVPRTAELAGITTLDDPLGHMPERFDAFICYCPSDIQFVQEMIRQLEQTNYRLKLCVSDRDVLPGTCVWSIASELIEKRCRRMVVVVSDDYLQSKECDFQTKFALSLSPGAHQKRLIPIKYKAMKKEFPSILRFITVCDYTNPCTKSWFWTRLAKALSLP
Target sequence (Q9NR96 whole entry, looked up): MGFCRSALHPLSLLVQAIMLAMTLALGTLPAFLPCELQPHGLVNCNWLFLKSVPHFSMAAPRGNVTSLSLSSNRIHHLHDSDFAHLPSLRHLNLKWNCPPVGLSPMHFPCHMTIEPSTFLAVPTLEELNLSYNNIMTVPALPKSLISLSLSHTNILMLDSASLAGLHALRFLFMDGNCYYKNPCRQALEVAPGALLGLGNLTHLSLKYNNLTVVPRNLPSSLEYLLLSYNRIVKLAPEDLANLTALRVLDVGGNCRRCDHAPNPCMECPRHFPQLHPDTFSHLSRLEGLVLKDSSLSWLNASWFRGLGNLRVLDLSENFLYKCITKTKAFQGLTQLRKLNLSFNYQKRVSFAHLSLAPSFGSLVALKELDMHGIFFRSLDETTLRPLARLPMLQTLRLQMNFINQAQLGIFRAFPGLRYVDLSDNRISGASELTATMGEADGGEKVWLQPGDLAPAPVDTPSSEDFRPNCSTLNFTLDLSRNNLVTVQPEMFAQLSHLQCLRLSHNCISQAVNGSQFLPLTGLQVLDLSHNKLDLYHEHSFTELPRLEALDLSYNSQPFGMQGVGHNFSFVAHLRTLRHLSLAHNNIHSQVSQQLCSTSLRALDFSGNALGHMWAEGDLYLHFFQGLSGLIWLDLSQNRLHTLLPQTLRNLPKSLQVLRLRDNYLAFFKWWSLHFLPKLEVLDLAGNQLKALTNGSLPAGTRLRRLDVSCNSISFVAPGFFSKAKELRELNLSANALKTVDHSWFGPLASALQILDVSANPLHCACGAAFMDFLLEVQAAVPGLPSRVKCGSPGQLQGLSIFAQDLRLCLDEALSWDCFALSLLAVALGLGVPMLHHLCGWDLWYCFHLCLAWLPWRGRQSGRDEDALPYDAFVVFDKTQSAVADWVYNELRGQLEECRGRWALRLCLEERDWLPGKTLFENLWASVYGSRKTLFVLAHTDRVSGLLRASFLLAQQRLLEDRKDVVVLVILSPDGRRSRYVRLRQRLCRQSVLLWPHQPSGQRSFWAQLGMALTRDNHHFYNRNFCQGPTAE
IDE cell inh: inhibits human insulin-degrading enzyme in HEK cells. P14735. FAbetaB cleavage, fluorescence polarization. inhibition, % at 5.59 µM. hit rate 0.41% among 320,000;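 active means percent inhibition above the average of all tested compounds plus 3 SD, set per screening campaign, cut at about 16% in these data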;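 further: IDE supplied by intact live HEK cells; FP after avidin binding of uncleaved biotin substrate so inhibition keeps polarization high; 0% = DMSO wells and 100% = 60 µM reference IDE inhibitor Ii1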
TLR4 MyD88 comp: inhibitors of human TLR4-MyD88 binding; O00206+Q99836; HeLa CL3-4 TLR4/MyD88 BLA complementation, FRET ratio; inhibition, % at 8.4 µM; hit rate 0.18% among 200,000; AID 861; in the data active means inhibition above about 25%;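 further: 0% = vehicle and 100% = reference inhibitor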
NOD2 RIPK2 PPI: blocks binding of human NOD2 to RIPK2. CHO BLA complementation NOD2-RIPK2, CCF4 ratio. inhibition, % at 4.98 µM. hit rate 0.38% among 360,000. AID 624267. O43353; in the data active means inhibition above about 21%;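 further: 0% = vehicle only and 100% = reference blocker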
IDE cell activ: IDE (human) activation, cell-based; P14735; HEK cells, FAbeta-B cleavage, fluorescence polarization; 0% vehicle, 100% cell-free pure enzyme wells; activation, % at 5.96 µM; hit rate 0.073% among 340,000; AID 493087;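 active means activation above the mean of all tested compounds plus 3 SD, set per screening campaign, cut at about 17% in these data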
IDE inh confirm: confirmation of human insulin-degrading enzyme inhibitors in cells. hit rate 51% among 1,200. HEK cells, FAbetaB cleavage, fluorescence polarization. inhibition, % at 5.59 µM. shares compounds with IDE cell inh;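 active means mean inhibition across triplicate wells above the cutoff set by the earlier primary insulin-degrading enzyme screen, cut at about 16% in these data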;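 further: 0% = DMSO wells and 100% = 60 µM reference IDE inhibitor Ii1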
HEK293 tox: kills HEK cells in IDE inhibitor counter-screen. shares compounds with IDE cell inh. HEK293 cytotoxicity, ATP luminescence. inhibition, % at 5.59 µM. hit rate 28% among 1,200; in the data active means inhibition above about 22%;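 further: 0% = vehicle wells and 100% = reference cytotoxic drug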
FP fluor counter: counter-screen for IDE inhibitors: fluorescent artifacts. shares compounds with IDE cell inh. IC50, µM. 30 tested, under 10 active. FP counterscreen for fluorescent artifacts, IDE probe project; call rule not given here
Starred values were filed as active, the others as inactive; · = no result given.

SMILES	TLR9-MyD88 inh	IDE cell inh	TLR4 MyD88 comp	NOD2 RIPK2 PPI	IDE cell activ	IDE inh confirm	HEK293 tox	others
COc1ccc(Cl)cc1NC(=O)C1CCCN(c2cc(C)nc3ncnn23)C1 (stereo not drawn)	1	16*	-4	-18	-27	13	9
CC(=O)OCCN(C)c1cc(SC(C)C)c2nonc2c1[N+](=O)[O-]	-4	0	0	-2	0	·	·
O=C(Cc1ccccc1)N1CCc2[nH]nc(-c3ccccc3)c2C1	-4	8	·	0	-7	·	·
Cc1oc(C)c2c(=O)ccc3c(c12)OC(N)=C(C#N)C3c1ccc(F)cc1 (stereo not drawn)	-5	27*	-3	3	-86	68*	10
CC(=O)Cc1cc(O)c2ccccc2c1OC(=O)c1ccccc1	0	43*	12	-1	-6	37*	14
COc1ccc(C(=S)N2CCN(C)CC2)cc1Br	-12	8	-8	-1	-4	·	·
Cc1ccc(N2CC(C(=O)OCC(=O)c3ccc[nH]3)CC2=O)cc1 (stereo not drawn)	-15	-1	·	3	0	·	·
COc1ccc(C2C(C#N)=C(N)SC(N)=C2C#N)cc1OC	1	13	3	5	-15	·	·
CC(=O)c1cc(NC(=O)c2ccc(Cl)cc2)c(=O)oc1/C=C/N(C)C	8	17*	2	7	-43	54*	12
COc1ccc(/C=C2\SC(=O)NC2=S)cc1OC	5	68*	0	-8	-29	8	16
CCCCCCSc1ccc(-c2nc3ccccn3c2NCCCC)cc1	6	2	·	0	6	·	·
O=C(Nc1ccncc1)c1c(Cl)cccc1Cl	0	6	·	-4	0	·	·
O=C(/C=C/c1ccccc1Cl)Nc1ccc(-c2nnc3n2CCCCC3)cc1	-5	31*	-1	-8	-2	1	9
C[n+]1cccc(NC(=O)c2ccccc2)c1	·	·	·	-9	·	·	·
CCOC(=O)c1c(/N=C/C2=C(O)CC(C)(C)CC2=O)sc(C(C)=O)c1C	-9	2	-4	-9	4	·	·
COc1ccc(O)c(C(=O)c2coc(=N)c(C(=O)Nc3ccc(SC(F)F)cc3)c2)c1	5	20*	1	0	-22	38*	24*
CCOC(=O)C1CCN(S(=O)(=O)c2cccc3nonc23)CC1	-6	4	6	2	0	·	·
Cc1c(C(=O)Nc2ccc(-c3nnc4n3CCCCC4)cc2)oc2c1ccc1ccccc12	0	23*	6	2	-12	13	39*
CC1CCN(c2c(NCc3ccc(C(=O)N4c5ccccc5CC4C)cc3)c(=O)c2=O)CC1 (stereo not drawn)	-6	38*	-3	-9	-46	32*	16
COc1cccc(-c2nnc(SCc3nc4ccccc4[nH]3)n2Cc2ccco2)c1	·	·	·	·	·	·	·	FP fluor counter=>55
O=C(CCc1ccccc1)c1ccc2c(c1)OCCCO2	-10	0	4	-2	1	·	·
Cc1c(Br)c([N+](=O)[O-])nn1CC(=O)Nc1cccc2nonc12	5	-3	0	-9	4	·	·
O=C(Nc1cccc(C(F)(F)F)c1)c1csc(-c2ccncc2)n1	-9	50*	10	-1	-31	29*	20	FP fluor counter=>55
Cc1cccc(OCC(=O)NCC(=O)N/N=C/c2cc(Br)ccc2OCc2ccccc2)c1	-8	32*	-1	-6	2	5	5
Cc1cccc(N2CCN(C(=O)Cn3sc4nc(C)cc(C)c4c3=O)CC2C)c1 (stereo not drawn)	16	41*	-6	23*	-73	12	76*
SMILES	TLR9-MyD88 inh	IDE cell inh	TLR4 MyD88 comp	NOD2 RIPK2 PPI	IDE cell activ	IDE inh confirm	HEK293 tox	others
CCSc1ncnc2c1oc1ccccc12	13	4	-13	-3	-2	·	·
N#C/C(=C(/O)CSc1ccccn1)c1nc2ccccc2s1	0	30*	-4	6	-1	5	6
COc1ccc(-c2csc(N(C)C(=O)c3ccco3)n2)cc1	-6	4	·	-7	0	·	·
N#C/C(=C\c1ccc(Sc2ccccc2)o1)c1nc2ccccc2[nH]1	11	21*	16	14	-22	14	20
COCCN1CC(CNC(=O)c2cc(COc3ccc(C)c(C)c3)on2)CC1=O (stereo not drawn)	13	17*	·	-2	-14	7	11
CC(C)(C)c1ccc2c(c1)C(=O)c1ccccc1C2=O	-11	-6	-17	-5	5	·	·
CCn1nc(NC(=O)CC(C)C)c2cc3cccc(C)c3nc21	-7	1	·	1	2	·	·
N#C/C(=C\c1ccc(N2CCOCC2)o1)C(=O)NCC1CCCO1 (stereo not drawn)	0	17*	8	-10	-26	22*	12
COc1ccc2nc(N3CCN(C(=O)c4ccc5ncsc5c4)CC3)sc2c1	-11	17*	·	-13	-20	11	30*
O=C(O)Cn1c2c(c3ccccc31)CSc1ccc(Cl)cc1-2	-7	24*	·	-1	-8	3	8
O=S(=O)(Nc1ccc2cn[nH]c2c1)c1ccc(C(F)(F)F)cc1	-1	-3	·	-6	2	·	·
Cc1ccc2[nH]c(O)c(N=NC(=O)CCc3ccccc3)c2c1Br	4	-5	-2	6	-6	·	·
Cc1cccc(N2CCN(C(=O)CCNC(=O)Cn3ccc4ccccc4c3=O)CC2)c1C	-1	17*	-8	2	-11	8	15
CC(=Nc1ccc(O)cc1)c1sc2ccccc2c1O	5	27*	13	3	-28	35*	19
Cc1ccc(/C=C2\SC(=S)N(C(Cc3ccccc3)C(=O)O)C2=O)cc1 (stereo not drawn)	-4	5	0	-10	1	·	·
CC[n+]1ccc(/C=C2\Sc3ccccc3N2CCCS(=O)(=O)[O-])c2ccccc21	-5	17*	0	-4	3	8	9
CCN1C(=S)SC(=O)C1=C1C=C(C)N(Cc2ccco2)C(C)=C1	-5	33*	1	-1	-30	42*	13
CC(C)OCCCNC(=O)c1cc(S(=O)(=O)N2CCCCC2)c[nH]1	7	3	·	4	-4	·	·
CCCCCCc1cc2cc(-c3nnc(-c4cc(OC)c(OC)c(OC)c4)o3)c(=O)oc2cc1O	·	2	-3	·	·	·	·
Cc1cccc(Nc2cnn(C34CC5CC(CC(CC(=O)O)(C5)C3)C4)c(=O)c2Cl)c1	-6	21*	-3	2	-13	12	6
COCCN1C(=O)/C(=C/c2ccc(N3CCCC3)cc2C)SC1=S	3	49*	0	3	-25	57*	15
Cc1ccccc1-n1c(SCc2csc(Nc3ccccc3)n2)nnc1-c1cccnc1	-7	21*	-1	4	-13	7	20
CCOc1ccc(Cl)cc1/C=N/NC(=O)CNC(=O)c1ccccc1	-2	26*	-4	3	-6	6	15
Cc1c2ccccc2cc[n+]1CCCS(=O)(=O)[O-]	-2	-2	-2	-7	-2	·	·
Fc1ccc2[nH]c3c(N4CCc5ccccc5C4)ncnc3c2c1	·	29*	·	-5	·	12	77*
